{"source": "PubChem BioAssay AID1259249", "about": "(Broad Institute, 2017)", "note": "Values joined by “and” are separate entries in the source; they are usually repeats but may differ in a detail not shown here. Identical values can stand only once. About 220 (0.26%) of roughly 86,000 compounds were called active. This is one part of a sample in which actives are shown more often than they occur.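 The calls were made as follows: active = mean growth activity at or below -80% and every replicate also at or below -80%; inconclusive = mean at or below -80% but some replicate above -80%; inactive = mean growth activity above -80%.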"}
{"assay": "blockers of Clostridium difficile growth – HTS, primary screen (AID 1259249);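 also: 0% = DMSO wells and -100% = levofloxacin 16 µg/mL wells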", "details": "Clostridium difficile clinical isolate growth, OD600, 24 h; stronger effect = lower value; screened at 16 µg/mL (by protocol)"}
{"smiles": "CO[C@H]1CN(C)C(=O)c2ccc(NC(=O)c3cnccn3)cc2OC[C@H](C)N(C)C[C@@H]1C", "growth activity, negative = inhibition": "4.99% (inactive)"}
{"smiles": "C[C@H](CO)N1C[C@H](C)[C@@H](CN(C)C(=O)C2CCC2)Oc2cc(C3=CCCCC3)ccc2S1(=O)=O", "growth activity, negative = inhibition": "-7.06% (inactive)"}
{"smiles": "O=C(NCC1CC1)[C@@H]1[C@@H](CO)[C@@H]2Cn3c(ccc(-c4ccccc4)c3=O)[C@H]1N2Cc1nccs1", "growth activity, negative = inhibition": "-2.44% (inactive)"}
{"smiles": "COCC(=O)N1CC[C@@H]2[C@@H](CO)Nc3ccc(-c4ccc(C(=O)N(C)C)cc4)cc3[C@@H]21", "growth activity, negative = inhibition": "-7.52% (inactive)"}
{"smiles": "CS(=O)(=O)N1[C@H](C#N)[C@H](c2ccccc2-c2ccc(F)cc2)[C@@H]1CO", "growth activity, negative = inhibition": "7% (inactive)"}
{"smiles": "COCC(=O)N1CC(=O)N2[C@H](C1)[C@@H](c1ccc(C#Cc3cccc(OC)c3)cc1)[C@@H]2CO", "growth activity, negative = inhibition": "-20.7% (inactive)"}
{"smiles": "CC=Cc1ccc2n(c1=O)C[C@H]1[C@H](CO)[C@@H](C(=O)NC3CCCC3)N(Cc3cccnc3)[C@@H]21", "note": "(mixture of isomers)", "growth activity, negative = inhibition": "1.31% (inactive)"}
{"smiles": "CCCNC(=O)N(C)C[C@H]1Oc2ncc(-c3cccc(C#N)c3)cc2C(=O)N([C@@H](C)CO)C[C@@H]1C", "growth activity, negative = inhibition": "2.18% (inactive)"}
{"smiles": "O=C(C[C@@H]1C=C[C@@H](NS(=O)(=O)c2ccccc2)[C@H](CO)O1)N1CCN(c2ccccc2)CC1", "growth activity, negative = inhibition": "0.541% (inactive)"}
{"smiles": "COc1ccc(S(=O)(=O)N2CC[C@@H]3[C@H](CO)Nc4ccc(C#Cc5cccc(OC)c5)cc4[C@@H]32)cc1", "growth activity, negative = inhibition": "47.9% (inactive)"}
{"smiles": "CCCNC(=O)C[C@H]1CC[C@H]2[C@@H](COC[C@@H](O)CN2C(=O)Nc2ccc(Cl)c(Cl)c2)O1", "growth activity, negative = inhibition": "-102% (active) and -6.65% (inactive)"}
{"smiles": "O=C(C1CCC1)N1CC(=O)N2[C@@H](CO)[C@@H](c3ccc(C#Cc4cccc(F)c4)cc3)[C@@H]2C1", "growth activity, negative = inhibition": "-12.4% (inactive)"}
{"smiles": "CC(C)NC(=O)N(C)C[C@H]1Oc2ncc(-c3cccc(C#N)c3)cc2C(=O)N([C@@H](C)CO)C[C@H]1C", "growth activity, negative = inhibition": "5.25% (inactive)"}
{"smiles": "COc1ccc2c3c([nH]c2c1)[C@H](CO)N(C(=O)Nc1ccc(F)cc1)CC31CN(S(=O)(=O)c2cccc(F)c2)C1", "growth activity, negative = inhibition": "0.0849% (inactive)"}
{"smiles": "CN1C(=O)c2cc(NC(=O)C3CC3)ccc2OC[C@H]2O[C@H](CC(=O)O)CC[C@H]21", "growth activity, negative = inhibition": "3.37% (inactive)"}
{"smiles": "Cc1noc(C)c1NC(=O)N(C)C[C@H]1OCCCC[C@@H](C)Oc2ccc(NS(=O)(=O)c3ccc(Cl)cc3)cc2C(=O)N([C@@H](C)CO)C[C@H]1C", "growth activity, negative = inhibition": "-9.03% (inactive)"}
{"smiles": "C[C@@H]1CN([C@@H](C)CO)C(=O)c2cc(-c3cccnc3)cnc2O[C@@H]1CN(C)C(=O)C1CC1", "growth activity, negative = inhibition": "4.12% (inactive)"}
{"smiles": "CNC(=O)C[C@@H]1CC[C@@H]2[C@@H](COc3ccc(NC(=O)c4ccc(F)cc4)cc3C(=O)N2C)O1", "growth activity, negative = inhibition": "8.61% (inactive)"}
{"smiles": "COCc1cn(CC[C@@H]2CC[C@@H](NC(=O)Nc3ccc(C(F)(F)F)cc3)[C@H](CO)O2)nn1", "growth activity, negative = inhibition": "1.56% (inactive)"}
{"smiles": "CCS(=O)(=O)N1CC2(CN(Cc3ccccc3)[C@@H](CO)c3c2c2ccc(OC)cc2n3C)C1", "growth activity, negative = inhibition": "10.4% (inactive)"}
{"smiles": "COc1ccccc1NC(=O)N1C[C@@H]2[C@H](c3ccccc31)[C@H](CO)N2CC1CCOCC1", "growth activity, negative = inhibition": "8.14% (inactive)"}
{"smiles": "CN1c2ccc(-c3ccccc3F)cc2[C@H]2[C@H](CCN2C(=O)Nc2cc(F)ccc2F)[C@H]1CO", "growth activity, negative = inhibition": "38.2% (inactive)"}
{"smiles": "CO[C@@H]1CN(C)C(=O)c2cc(NC(=O)C3CCC3)ccc2OC[C@H](C)N(Cc2ccccn2)C[C@H]1C", "growth activity, negative = inhibition": "-0.0418% (inactive)"}
{"smiles": "COc1ccc2c3c(n(C)c2c1)[C@@H](CO)N(C(=O)CN1CCOCC1)CC31CCN(Cc2ccncc2)CC1", "growth activity, negative = inhibition": "-2.85% (inactive)"}
{"smiles": "N#Cc1ccc(-c2ccc(C3[C@H]4CNC[C@@H]3N4S(=O)(=O)c3ccccc3F)cc2)cc1", "note": "(some centres undefined)", "growth activity, negative = inhibition": "29.2% (inactive)"}
{"smiles": "CCCNC(=O)C[C@H]1CC[C@H]2[C@@H](COC[C@H](O)CN2C(=O)CC)O1", "growth activity, negative = inhibition": "7.43% (inactive) and 9.67% (inactive)"}
{"smiles": "CO[C@H]1CN(C)C(=O)c2ccc(NC(=O)Nc3ccc4c(c3)OCO4)cc2OC[C@H](C)NC[C@H]1C", "growth activity, negative = inhibition": "-11.3% (inactive)"}
{"smiles": "C[C@H](NC(=O)[C@@H]1[C@@H](CO)[C@@H]2Cn3c(ccc(-c4cccc(F)c4)c3=O)[C@@H]2N1C)c1ccccc1", "growth activity, negative = inhibition": "-2.53% (inactive)"}
{"smiles": "CN(C)CC(=O)N1[C@H](C(=O)NC2CCC2)[C@@H](CO)[C@@H]2Cn3c(ccc(-c4ccc(F)cc4)c3=O)[C@@H]21", "growth activity, negative = inhibition": "-0.849% (inactive)"}
{"smiles": "C[C@@H]1CN([C@@H](C)CO)S(=O)(=O)c2ccc(/C=C/c3ccccc3)cc2O[C@H]1CN(C)C(=O)Nc1cc(F)ccc1F", "growth activity, negative = inhibition": "4.39% (inactive)"}
{"smiles": "COc1ccc2c3c(n(C)c2c1)[C@H](CO)N(C(=O)c1ccncc1)CC31CCN(CC2CC2)CC1", "growth activity, negative = inhibition": "-4.02% (inactive)"}
{"smiles": "CO[C@H]1CN(C)C(=O)c2cc(NS(=O)(=O)c3ccccc3C)ccc2OC[C@@H](C)NC[C@@H]1C", "growth activity, negative = inhibition": "-1.27% (inactive)"}
{"smiles": "O=C(C[C@@H]1CC[C@H]2[C@@H](COC[C@@H](O)CN2C(=O)Nc2ccc(Cl)cc2)O1)NC1Cc2ccccc2C1", "growth activity, negative = inhibition": "2% (inactive) and 46.4% (inactive)"}
{"smiles": "COc1ccc2c3c(n(C)c2c1)[C@H](CO)N(C(=O)Cc1ccccc1)CC31CCN(C)CC1", "growth activity, negative = inhibition": "-5.17% (inactive)"}
{"smiles": "COc1cccc(NC(=O)N[C@H]2C=C[C@H](CC(=O)NCc3ccccn3)O[C@@H]2CO)c1", "growth activity, negative = inhibition": "6.26% (inactive)"}
{"smiles": "COc1ccc2c3c([nH]c2c1)[C@H](CO)N(Cc1nccs1)CC31CCN(C(=O)C2CCC2)CC1", "growth activity, negative = inhibition": "-4.33% (inactive)"}
{"smiles": "CCCNC(=O)C[C@@H]1CC[C@H]2[C@@H](COC[C@H](O)CN2C(=O)Nc2ccc(Cl)c(Cl)c2)O1", "growth activity, negative = inhibition": "-57.2% (inactive) and -25.4% (inactive)"}
{"smiles": "CCN1[C@@H]2c3cccc(=O)n3C[C@H]1[C@H](CO)[C@H]2C(=O)NC1Cc2ccccc2C1", "growth activity, negative = inhibition": "-3.73% (inactive)"}
{"smiles": "O=C(C[C@H]1CC[C@@H]2[C@H](COC[C@@H](O)CN2C(=O)Nc2ccc(Cl)cc2)O1)NC1Cc2ccccc2C1", "growth activity, negative = inhibition": "-5.66% (inactive) and -5.56% (inactive)"}
{"smiles": "CCCNC(=O)N1[C@H](CO)[C@@H]2c3ccccc3N(C(=O)C3CC3)C[C@@H]21", "growth activity, negative = inhibition": "1.07% (inactive)"}
{"smiles": "CO[C@H]1CN(C)C(=O)c2ccc(NC(=O)Nc3ccc(F)cc3)cc2OC[C@@H](C)NC[C@H]1C", "growth activity, negative = inhibition": "0.388% (inactive)"}
{"smiles": "CN1c2ccc(Br)cc2[C@@H]2[C@@H](CCN2S(=O)(=O)c2ccc(F)cc2)[C@@H]1CO", "growth activity, negative = inhibition": "67.3% (inactive)"}
{"smiles": "CC(=O)N(C)C[C@H]1[C@H](c2ccc(C3=CCCCC3)cc2)[C@H](CO)N1CC1CC1", "growth activity, negative = inhibition": "33.9% (inactive)"}
{"smiles": "O=C(NC1Cc2ccccc2C1)[C@@H]1[C@@H](CO)[C@@H]2Cn3c(ccc(C4=CCCC4)c3=O)[C@H]1N2CC1CC1", "growth activity, negative = inhibition": "-0.745% (inactive)"}
{"smiles": "O=C(C[C@H]1CC[C@H]2[C@@H](COC[C@@H](O)CN2C(=O)Nc2ccc(C(F)(F)F)cc2)O1)NC1Cc2ccccc2C1", "growth activity, negative = inhibition": "-97.2% (active) and 27.2% (inactive)"}
{"smiles": "COc1cccc(NC(=O)N(C)C[C@@H]2Oc3ncc(Br)cc3C(=O)N([C@@H](C)CO)C[C@H]2C)c1", "growth activity, negative = inhibition": "4.14% (inactive)"}
{"smiles": "CO[C@H]1O[C@H](CO)[C@@H](OC(=O)Nc2ccc(C(F)(F)F)cc2)[C@H](OC(=O)Nc2ccc3c(c2)OCO3)[C@H]1OC(=O)Nc1ccc2c(c1)OCO2", "growth activity, negative = inhibition": "16.4% (inactive)"}
{"smiles": "O=C(c1cnccn1)N1CC2(C1)[C@H](c1ccccc1)[C@H](CO)N2C(=O)c1ccccc1", "growth activity, negative = inhibition": "-0.792% (inactive)"}
{"smiles": "COc1ccc2c3c([nH]c2c1)[C@@H](CO)N(Cc1nccs1)CC31CCN(C(=O)C2CCCC2)CC1", "growth activity, negative = inhibition": "1.43% (inactive)"}
{"smiles": "CN(C)C(=O)c1ccc(-c2ccc(C3[C@@H]4CN(C(=O)Nc5ccccc5)C[C@H]3N4)cc2)cc1", "note": "(some centres undefined)", "growth activity, negative = inhibition": "4.58% (inactive)"}
{"smiles": "Cc1ccc(S(=O)(=O)N[C@@H]2CC[C@@H](CCn3cc(C4CC4)nn3)O[C@@H]2CO)cc1", "growth activity, negative = inhibition": "-1.26% (inactive)"}
{"smiles": "COc1ccc(CN(C)C[C@H]2OCCCC[C@H](C)Oc3ccc(NS(C)(=O)=O)cc3C(=O)N([C@H](C)CO)C[C@@H]2C)cc1", "growth activity, negative = inhibition": "-0.222% (inactive)"}
{"smiles": "O=C(NCC[C@H]1CC[C@H](NS(=O)(=O)c2cccc(F)c2)[C@H](CO)O1)C1CCCCC1", "growth activity, negative = inhibition": "-5.15% (inactive)"}
{"smiles": "COc1ccc(-c2ccc3c(c2)[C@@H]2[C@@H](CCN2C(=O)NC2CCCC2)[C@@H](CO)N3C)cc1", "growth activity, negative = inhibition": "-8.11% (inactive)"}
{"smiles": "COc1ccc2c3c(n(C)c2c1)[C@@H](CO)N(C(=O)Nc1ccccc1F)CC31CCN(C(=O)c2ccccc2F)CC1", "growth activity, negative = inhibition": "-1.72% (inactive)"}
{"smiles": "C[C@@H]1CCCCO[C@H](CN(C)CC2CCCCC2)[C@H](C)CN([C@H](C)CO)C(=O)c2cc(NS(=O)(=O)c3ccc(F)cc3)ccc2O1", "growth activity, negative = inhibition": "11.3% (inactive)"}
{"smiles": "COc1ccc(C#Cc2ccc3c(c2)[C@H]2[C@H](CCN2Cc2nccs2)[C@@H](CO)N3)cc1", "growth activity, negative = inhibition": "-3.82% (inactive)"}
{"smiles": "C[C@@H]1CN([C@@H](C)CO)C(=O)Cc2cc(NC(=O)Nc3ccc(C(F)(F)F)cc3)ccc2O[C@H]1CN(C)Cc1ccc(C(=O)O)cc1", "growth activity, negative = inhibition": "4.68% (inactive)"}
{"smiles": "CCCNC(=O)Nc1ccc2c(c1)OC[C@H](C)N(CCC(F)(F)F)C[C@H](C)[C@@H](OC)CN(C)C2=O", "growth activity, negative = inhibition": "-16.2% (inactive)"}
{"smiles": "O=C(C[C@H]1C[C@@H]2c3cc(NC(=O)C4CCOCC4)ccc3O[C@@H]2[C@H](CO)O1)NCC1CC1", "growth activity, negative = inhibition": "-3.84% (inactive)"}
{"smiles": "CO[C@@H]1CN(C)C(=O)c2cc(NC(=O)C3CCCC3)ccc2OC[C@@H](C)N(Cc2ccc(F)cc2)C[C@H]1C", "growth activity, negative = inhibition": "7.43% (inactive)"}
{"smiles": "O=C(NC1CCCC1)N1CC(=O)N2[C@H](C1)[C@H](c1ccc(/C=C/c3ccccc3)cc1)[C@@H]2CO", "growth activity, negative = inhibition": "-1.1% (inactive)"}
